Sfp PPTase inh: Sfp phosphopantetheinyl transferase inhibition | actives 3.5% (n = 310,000) | Biochemical Sfp PPTase activity, qHTS | Potency, µM, most hits filed as inhibitors;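 note: the enzyme is Sfp with the accession as filed and its product quenches rhodamine fluorescence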
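After 15 min at room temperature with compound, 15 nM Sfp received 5 uM rhodamine-CoA plus 12.5 uM BHQ-2-ybbR (50 mM Hepes pH 7.6, 10 mM MgCl2). Rate came from the fluorescence difference over 30 min, ex 525/em 598 nm.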
HP1b binding inh: inhibitors of HP1-beta chromodomain binding to methylated histone tails | P83916 | AlphaScreen HP1-beta / biotin-H3K9me3 peptide binding | Potency, µM (titrated, usually from 114 µM), usual class: inhibitors | actives 0.56% (n = 390,000) | AID 540317; note: nearly all actives have a fitted effect of over 70% in size
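AlphaScreen: HP1-beta (50 nM) preformed 30 min with biotin-H3(1-18)K9me3 peptide (50 nM) in PBS pH 7.4, 0.01% Tween-20. Compound added for 30 min at RT, then streptavidin donor/nickel chelate acceptor beads (10 ug/mL) for 30 min.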
JMJD2A Tudor: inhibitors of human JMJD2A Tudor domain. O75164. AlphaScreen JMJD2A-Tudor / H3K4me3 peptide binding. Potency, µM (highest dose often 114 µM), most hits filed as inhibitors. actives 4.4% (n = 390,000); note: nearly all actives have a fitted effect of over 50% in size
Target sequence (O75164 whole entry, looked up, the tested form may be a part): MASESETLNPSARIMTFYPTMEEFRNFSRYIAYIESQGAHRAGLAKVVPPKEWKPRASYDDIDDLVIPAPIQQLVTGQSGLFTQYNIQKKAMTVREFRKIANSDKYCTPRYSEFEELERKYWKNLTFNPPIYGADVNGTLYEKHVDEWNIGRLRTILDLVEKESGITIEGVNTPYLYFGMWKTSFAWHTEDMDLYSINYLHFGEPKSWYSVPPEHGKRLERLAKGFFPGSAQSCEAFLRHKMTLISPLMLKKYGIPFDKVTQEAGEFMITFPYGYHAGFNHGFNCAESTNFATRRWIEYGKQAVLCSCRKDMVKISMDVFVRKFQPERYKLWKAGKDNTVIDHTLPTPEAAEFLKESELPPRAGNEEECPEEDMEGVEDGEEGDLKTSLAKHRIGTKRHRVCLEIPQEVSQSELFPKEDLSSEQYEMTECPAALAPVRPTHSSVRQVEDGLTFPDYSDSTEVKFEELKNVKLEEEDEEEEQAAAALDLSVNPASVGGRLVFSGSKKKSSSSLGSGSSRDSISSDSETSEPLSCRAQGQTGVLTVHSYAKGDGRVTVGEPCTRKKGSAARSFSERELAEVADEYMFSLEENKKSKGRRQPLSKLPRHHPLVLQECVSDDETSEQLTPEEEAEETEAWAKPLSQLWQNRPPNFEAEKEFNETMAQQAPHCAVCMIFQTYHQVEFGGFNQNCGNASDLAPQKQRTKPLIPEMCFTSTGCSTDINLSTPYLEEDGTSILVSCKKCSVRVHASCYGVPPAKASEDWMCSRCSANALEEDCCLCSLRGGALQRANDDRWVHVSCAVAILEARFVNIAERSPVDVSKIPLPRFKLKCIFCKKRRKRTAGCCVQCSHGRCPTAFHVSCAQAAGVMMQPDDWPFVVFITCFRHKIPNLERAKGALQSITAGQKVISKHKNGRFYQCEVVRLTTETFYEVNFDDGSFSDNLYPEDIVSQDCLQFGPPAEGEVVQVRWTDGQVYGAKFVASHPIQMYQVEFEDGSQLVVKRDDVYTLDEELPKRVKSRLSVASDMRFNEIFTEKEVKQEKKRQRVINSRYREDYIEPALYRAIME
G9a inh: G9a (human) methyltransferase inhibition; Potency, µM (doses to about 102 µM), usual class: inhibitors; actives 8.8% (n = 350,000); Q96KQ7; G9a H3K9 monomethylation, AlphaScreen, 2 h; note: nearly all actives have a fitted effect of over 75% in size
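G9a (20 nM) was preincubated 15 min with compound, then reacted 2 h at room temperature with 500 nM biotin-H3K9 peptide and 20 µM SAM. Monomethyl-H3K9 detected by AlphaScreen using anti-H3K9me1 antibody.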
BAZ2B inh: BAZ2B (human) inhibition | Q9UIF8 | AlphaScreen BAZ2B-H3K14Ac peptide displacement | Potency, µM (series often up to 114 µM), most hits filed as inhibitors | actives 4.4% (n = 360,000); note: nearly all actives have a fitted effect of over 60% in size
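BAZ2B 50 nM plus b-H3(5-23)K14Ac 50 nM, PBS pH 7.4/0.01% Tween-20, 30 min RT; compound added (max 110 uM), 30 min RT; streptavidin donor/Ni-chelate acceptor beads 10 ug/mL final, 20 min dark; AlphaScreen read.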
A number is an active result; 0 = inactive; ? = inconclusive; - = no result shown; [ ] = dose if it differs, or a comment. Sampled rows, rich in hits. Any-hit rate of the full collection: about 12%. Calls come from the whole dose curve; as a rule, active = well fitted curve in the direction sought with a large enough effect; inconclusive = small, poorly fitted or top-dose-only effect, or another doubt; inactive = no such curve, though single readings can be large; an effect the other way counts as inactive or inconclusive.

SMILES | Sfp PPTase inh | HP1b binding inh | JMJD2A Tudor | G9a inh | BAZ2B inh
NNc1cc([N+](=O)[O-])cc2c1C(=O)N(Cc1ccccc1)S2=O (centres undefined) | 22µM | 0 | 56µM | 2.8µM | ?
Clc1ccc2nc(CN3CCCCCC3)cn2c1 | 0 | 0 | 89µM | 0[0.0925 µM] | ?
O=C(/C=C/c1cccc(Cl)c1)NCCc1ccccc1 | 20µM | 0 | 0 | 0 | 0
CN=c1scc(C)n1/N=C/c1ccc(O)cc1 | 0 | 0 | 0 | ? | ?
O=C(Nc1ccccc1)c1ccc(CSc2ncccn2)cc1 | 0 | 0 | 0 | 0[0.501 µM] | 44.7µM
Clc1cccc(CN2CCC(Cc3ccccc3)CC2)c1 | ? | ? | 3.16µM | 3.55µM | 50.1µM
CC(=O)c1sc(NC(=O)C2CC(=O)N(Cc3ccccc3)C2)nc1-c1ccccc1 (centres undefined) | - | 0 | 0 | 56µM | 0
O=C(O)/C(=C/c1ccco1)c1ccccc1 | 22µM | - | - | ? | 0
Cc1ccc(Nc2nc3ccccc3c3nncn23)cc1C | - | 0 | 0 | 0 | 0
O=C(O)c1ccccc1C(=O)NNc1ccc(Cl)cc1 | 0 | 0 | 0 | ? | 0
CCOC(=O)c1csc(NC(=O)CSc2nnnn2-c2ccc(OC)cc2)n1 | 0 | 0 | 0 | 0 | 0
CCOc1ccc(C2CC(c3cccc(C)c3)n3ncnc3N2)cc1 (centres undefined) | 0 | 0 | 0 | ? | 0
O=C(Cc1cccs1)Nc1ccccn1 | 0 | 0 | 0 | ? | ?
O=C(CSc1nncc(=O)[nH]1)NCc1ccccc1 | 0 | 0 | 39.8µM | 56.2µM | ?
O=C1/C(=C/c2cccs2)SC(=S)N1CCC(=O)N1CCCCC1CCO (centres undefined) | 0 | 0 | ? | 50µM | 22µM
O=C(CC(Nc1cccc(Cl)c1Cl)C(=O)O)c1ccccc1 (centres undefined) | 8.9µM | 0 | 0 | 28µM | 0
Cc1ccc(N=c2sc(C)c(C)n2C)cc1 | 0 | 0 | ? | 45µM | ?
CC(=O)Nc1ccc(S(=O)(=O)N(C)CC(=O)OCC(=O)Nc2ccc3c(c2)OCO3)cc1 | 0 | 0 | 0 | 0 | 0
COCc1cc(=O)n2[nH]c(-c3ccco3)cc2n1 | 0 | 0 | 0 | ? | 0
CCOC(=O)Nc1ccc(N2CCOCC2)c(S(=O)(=O)Nc2ccc(Cl)cc2)c1 | - | 0 | 0 | - | -
c1ccc2c(c1)nc(N1CCCCCC1)c1ccccc12 | 0 | 0 | 18µM | 0 | 0
COc1ccc([N+](=O)[O-])cc1NS(=O)(=O)c1ccccc1 | 0 | 0 | 0 | 0.794µM | 0
O=C1CC(N(O)C2CC(=O)N(Cc3ccccc3)C2=O)C(=O)N1Cc1ccccc1 (centres undefined) | 44.7µM | 0 | 0 | - | 0
Cc1ccc(Nc2nc(N3CCOCC3)c3ccccc3n2)cc1 | 0 | 0 | 0 | ? | 0
Cc1ccc2[nH]c(C)c(CCNC(=O)c3c(N)no[n+]3[O-])c2c1 | 0 | 70.8µM | 50.1µM | ? | ?
SMILES | Sfp PPTase inh | HP1b binding inh | JMJD2A Tudor | G9a inh | BAZ2B inh
Cc1ccc(C2CC(C(F)F)n3ncc(C(=O)Nc4cnn(Cc5ccccc5C)c4)c3N2)cc1 (centres undefined) | 0 | 0 | 0 | 45µM | 0
Clc1ccc(Cl)c(OCCN2CCOCC2)c1 | 0 | 0 | 0 | 0 | 0
COC(=O)CN1C(=O)[C@H]2[C@@H](c3ccc(C)o3)N3C(=O)CN(CC4CC4)C(=O)[C@@]3(C)[C@H]2C1=O | ? | 0 | 0 | 50µM | 0
CN1CCN(c2ccc(Cl)cc2NC(=O)c2cc(=O)[nH]c3ccccc23)CC1 | - | 0 | 0 | 0[12.7 µM] | 0
CCOC(=O)c1[nH]c2ccc(F)cc2c1NC(=O)c1cc(OC)c(OC)c(OC)c1 | 0 | 0 | 0[11.4 µM] | 0[12.7 µM] | 0
CCOc1ccc(C2N(c3cc(C)on3)C(=O)C3CCCN32)cc1OC (centres undefined) | 0 | ? | 35µM | ? | 0
COc1ccc(CCC(C)NCc2ccc(F)cc2)cc1 (centres undefined) | 0 | 0 | 0 | - | 0
O=C(NC1CCCC1)C1CCC(=O)N1C1CCCC1 (centres undefined) | 0 | 0 | 0 | 0[12.7 µM] | 0
COC(=O)C1=C(C)N(Cc2ccccc2)C(=NCC(C)C)N[C@H]1c1cccc(F)c1 | 0 | 0 | 25µM | 0[12.7 µM] | ?

Screening results from PubChem.
